Experimental data as given in PubChem BioAssay (NCATS).
“And” between values parts separate entries of the source, which are not always exact repeats. Equal entries are not always repeated. Inconclusive results are not listed. Where a call stands in place of a potency, no number is given. The source made the active and inactive calls. Unless noted, the call rests on the fitted dose curve.

Key:
[1] = target: Glucocorticoid receptor (Homo sapiens) (UniProt P04150); assay: qHTS assay for small molecule agonists of glucocorticoid receptor signaling (AID 588532; active means well fitted curve in the direction sought with a large enough effect in the signal ratio, with a control signal flat; the % refers to the signal ratio); details: HeLa MMTV-bla, beta-lactamase ratio, agonist, 18 h; stronger effect = higher value; percent of dexamethasone control, DMSO zero
Sequence of Glucocorticoid receptor (Homo sapiens) (P04150 whole entry, looked up): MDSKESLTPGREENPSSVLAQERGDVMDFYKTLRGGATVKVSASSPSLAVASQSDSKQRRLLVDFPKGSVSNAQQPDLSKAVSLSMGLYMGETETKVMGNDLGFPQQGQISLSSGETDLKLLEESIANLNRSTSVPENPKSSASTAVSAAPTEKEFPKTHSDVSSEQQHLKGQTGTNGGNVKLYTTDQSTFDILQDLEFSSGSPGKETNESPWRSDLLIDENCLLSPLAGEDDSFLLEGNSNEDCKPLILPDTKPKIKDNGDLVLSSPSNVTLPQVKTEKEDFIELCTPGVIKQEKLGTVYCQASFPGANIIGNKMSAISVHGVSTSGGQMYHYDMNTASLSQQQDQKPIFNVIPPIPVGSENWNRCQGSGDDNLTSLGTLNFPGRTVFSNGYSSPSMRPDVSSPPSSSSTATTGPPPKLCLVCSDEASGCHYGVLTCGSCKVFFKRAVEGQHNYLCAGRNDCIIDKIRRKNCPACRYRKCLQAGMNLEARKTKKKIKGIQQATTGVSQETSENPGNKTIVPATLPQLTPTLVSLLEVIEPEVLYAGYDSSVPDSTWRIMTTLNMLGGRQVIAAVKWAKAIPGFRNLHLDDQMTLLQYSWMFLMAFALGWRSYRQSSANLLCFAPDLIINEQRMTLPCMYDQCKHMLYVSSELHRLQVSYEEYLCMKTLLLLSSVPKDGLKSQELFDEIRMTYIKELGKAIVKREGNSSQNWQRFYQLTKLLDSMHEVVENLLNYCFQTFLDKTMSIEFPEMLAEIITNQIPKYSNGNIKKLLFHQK
Summary of the method: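 MMTV-bla HeLa beta-lactamase reporter cells in 1% charcoal/dextran FBS medium, compounds up to 92 uM for 18 h at 37 C, CCF4 readout; normalized to 0.1 uM dexamethasone (100%), EC50 and efficacy from Hill fits.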

[2] = target: Vitamin D3 receptor (Homo sapiens) (UniProt P11473); assay: qHTS assay for small molecule antagonists of vitamin D receptor signaling (AID 588541);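 further: receptor activated by calcitriol during compound treatment; series mostly up to about 77 µM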
Sequence of Vitamin D3 receptor (Homo sapiens) (P11473 whole entry, looked up): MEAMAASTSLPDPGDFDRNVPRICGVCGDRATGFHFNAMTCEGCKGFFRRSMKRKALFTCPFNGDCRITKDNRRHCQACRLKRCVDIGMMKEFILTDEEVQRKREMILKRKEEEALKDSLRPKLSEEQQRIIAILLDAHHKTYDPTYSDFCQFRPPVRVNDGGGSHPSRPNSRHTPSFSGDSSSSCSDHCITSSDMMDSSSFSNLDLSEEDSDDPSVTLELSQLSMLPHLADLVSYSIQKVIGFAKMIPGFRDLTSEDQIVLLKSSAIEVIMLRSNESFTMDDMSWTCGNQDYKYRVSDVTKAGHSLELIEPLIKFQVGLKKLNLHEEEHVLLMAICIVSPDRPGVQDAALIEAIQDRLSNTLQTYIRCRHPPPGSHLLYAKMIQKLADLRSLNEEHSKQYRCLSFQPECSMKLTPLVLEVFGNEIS
Summary of the method: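 VDR-UAS-bla HEK293T cells in 2% charcoal-stripped FBS were stimulated with 1-alpha,25-dihydroxyvitamin D3 (3 nM final) plus compound for 16 h at 37 C. The beta-lactamase CCF4 readout was normalized to 50 nM agonist and DMSO, and Hill fits gave IC50.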

[3] = target: Vitamin D3 receptor (Homo sapiens) (UniProt P11473); assay: qHTS assay for small molecule agonists of vitamin D receptor signaling (AID 588543)
Summary of the method: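 qHTS in agonist mode: compound titrations stimulate a VDR-driven β-lactamase reporter in HEK293T cells over 16 h at 37 °C. Response normalized to 50 nM 1α,25-dihydroxyvitamin D3 = 100%, DMSO = 0%; Hill fitting gives EC50 and maximal response.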

[4] = qHTS assay for small molecule agonists of retinoid X receptor alpha signaling (AID 588544); details: HEK293T RXRa-UAS-bla, beta-lactamase reporter, 18 h; 530 nm emission; further: potency means the concentration at half of the fitted maximal effect
[5] = target: Retinoic acid receptor RXR-alpha (Homo sapiens) (UniProt P19793); assay: as above
Sequence of Retinoic acid receptor RXR-alpha (Homo sapiens) (P19793 whole entry, looked up): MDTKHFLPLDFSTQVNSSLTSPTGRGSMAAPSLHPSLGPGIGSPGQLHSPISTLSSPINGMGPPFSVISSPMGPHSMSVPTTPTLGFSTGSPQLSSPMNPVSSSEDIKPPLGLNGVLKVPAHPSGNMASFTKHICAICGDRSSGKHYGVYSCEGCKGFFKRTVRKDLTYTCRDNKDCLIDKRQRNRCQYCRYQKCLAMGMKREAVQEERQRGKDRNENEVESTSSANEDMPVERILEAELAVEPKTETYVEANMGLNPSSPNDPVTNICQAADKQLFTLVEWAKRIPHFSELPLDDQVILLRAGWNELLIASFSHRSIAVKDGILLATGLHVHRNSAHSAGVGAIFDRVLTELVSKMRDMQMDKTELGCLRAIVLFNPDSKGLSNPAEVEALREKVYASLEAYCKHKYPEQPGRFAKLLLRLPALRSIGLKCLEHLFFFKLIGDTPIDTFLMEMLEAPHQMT

[6] = target: Thyroid hormone receptor beta (Homo sapiens) (UniProt P10828); assay: qHTS assay for small molecule agonists of thyroid hormone receptor beta signaling (AID 588545)
Sequence of Thyroid hormone receptor beta (Homo sapiens) (P10828 whole entry, looked up): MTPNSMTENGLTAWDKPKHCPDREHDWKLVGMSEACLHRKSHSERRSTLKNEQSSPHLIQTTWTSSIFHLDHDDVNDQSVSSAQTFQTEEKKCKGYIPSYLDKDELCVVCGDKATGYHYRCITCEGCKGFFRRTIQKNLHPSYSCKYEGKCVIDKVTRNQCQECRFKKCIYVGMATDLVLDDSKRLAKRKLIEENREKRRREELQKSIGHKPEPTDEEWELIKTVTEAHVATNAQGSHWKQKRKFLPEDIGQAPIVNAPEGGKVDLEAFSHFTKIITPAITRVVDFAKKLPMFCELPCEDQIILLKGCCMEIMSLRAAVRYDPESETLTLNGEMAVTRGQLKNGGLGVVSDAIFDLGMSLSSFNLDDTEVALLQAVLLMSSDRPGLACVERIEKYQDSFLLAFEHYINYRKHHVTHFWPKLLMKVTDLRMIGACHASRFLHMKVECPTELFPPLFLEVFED
Summary of the method: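 Agonist activity was read as beta-lactamase CCF4 fluorescence (405 ex, 460/530 em), scaled between DMSO (0%) and 10 nM T3 (100%), then Hill-fitted for EC50 and efficacy. HEK 293 TR-UAS-bla cells in 2% charcoal/dextran FBS medium were exposed 18 h at 37 C.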

[7] = qHTS assay for small molecule antagonists of retinoid X receptor alpha signaling (AID 588546; active means well fitted inhibition curve with a large enough effect in the signal ratio, with a control signal flat, not every such curve was filed as active; the % refers to the signal ratio;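 further: cells stimulated with 9-cis-retinoic acid as agonist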); details: HEK293T RXRa-UAS-bla, beta-lactamase ratio, antagonist mode; measured here: W530 green channel, cytotoxicity proxy
Summary of the method: (§1)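 Beta-lactamase reporter inhibition, read as CCF4 fluorescence ratio (ex 405, em 460/530 nm) after 2 h at RT. HEK293T UAS-bla cells, 2500/well, were stimulated with 9-cis-RA at 500 or 100 nM final alongside test compound for 18 h at 37 C.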

[8] = target: Retinoic acid receptor RXR-alpha (Homo sapiens) (UniProt P19793); assay: as above; details: HEK293T RXRa-UAS-bla, beta-lactamase ratio, antagonist mode
Summary of the method: as §1

[9] = target: Thyroid hormone receptor beta (Homo sapiens) (UniProt P10828); assay: qHTS assay for small molecule antagonists of thyroid hormone receptor beta signaling (AID 588547; active means well fitted inhibition curve with a large enough effect in the signal ratio, with a control signal flat, not every such curve was filed as active; the % refers to the signal ratio;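 further: cells stimulated with 0.4 nM T3 agonist during compound exposure; series mostly up to about 77 µM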); details: TR-UAS-bla HEK293, beta-lactamase ratio, antagonist mode, 18 h
Summary of the method: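 TR-UAS-bla GripTite HEK293 cells in 2% charcoal/dextran FBS medium; compounds 0.59 nM to 92 uM with T3 at 0.4nM final, 18 h at 37 C. Beta-lactamase read by CCF4 fluorescence (460/530 nm); Hill fits gave IC50 and efficacy.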

[10] = target: Luciferin 4-monooxygenase (Photinus pyralis) (UniProt P08659); assay: Biochemical firefly luciferase enzyme assay for NPC (AID 624030; active means well fitted inhibition curve with a large enough effect;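 further: purified P. pyralis luciferase at 10 nM with luciferin and ATP substrate; series mostly up to about 59 µM; nearly all actives have a fitted effect of over 70% in size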)
Sequence of Luciferin 4-monooxygenase (Photinus pyralis) (P08659 whole entry, looked up): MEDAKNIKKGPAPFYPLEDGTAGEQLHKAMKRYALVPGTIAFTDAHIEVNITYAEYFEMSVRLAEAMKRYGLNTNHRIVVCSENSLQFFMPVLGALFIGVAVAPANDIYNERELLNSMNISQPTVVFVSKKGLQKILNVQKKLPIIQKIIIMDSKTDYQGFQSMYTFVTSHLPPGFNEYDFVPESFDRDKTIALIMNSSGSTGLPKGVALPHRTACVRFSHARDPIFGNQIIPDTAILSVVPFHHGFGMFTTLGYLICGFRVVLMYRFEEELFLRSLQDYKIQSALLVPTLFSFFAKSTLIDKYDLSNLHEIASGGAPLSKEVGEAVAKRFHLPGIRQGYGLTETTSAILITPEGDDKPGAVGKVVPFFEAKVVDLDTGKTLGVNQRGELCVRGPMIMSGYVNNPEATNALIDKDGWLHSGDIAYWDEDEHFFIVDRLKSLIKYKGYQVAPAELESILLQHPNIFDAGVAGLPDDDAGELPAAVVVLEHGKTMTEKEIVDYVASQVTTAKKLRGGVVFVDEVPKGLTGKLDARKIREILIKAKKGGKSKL
Summary of the method: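 Purified P. pyralis luciferase at 10 nM in 50 mM Tris Acetate (final), luminescence read within 5 minutes of enzyme addition to compounds. Activity normalised to PTC124 versus DMSO; concentration-response curves classed by r2, magnitude and activity.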

[11] = target: Bile acid receptor (Homo sapiens) (UniProt Q96RI1); assay: qHTS assay for small molecule antagonists of farnesoid X receptor signaling (AID 588526)
Sequence of Bile acid receptor (Homo sapiens) (Q96RI1 whole entry, looked up): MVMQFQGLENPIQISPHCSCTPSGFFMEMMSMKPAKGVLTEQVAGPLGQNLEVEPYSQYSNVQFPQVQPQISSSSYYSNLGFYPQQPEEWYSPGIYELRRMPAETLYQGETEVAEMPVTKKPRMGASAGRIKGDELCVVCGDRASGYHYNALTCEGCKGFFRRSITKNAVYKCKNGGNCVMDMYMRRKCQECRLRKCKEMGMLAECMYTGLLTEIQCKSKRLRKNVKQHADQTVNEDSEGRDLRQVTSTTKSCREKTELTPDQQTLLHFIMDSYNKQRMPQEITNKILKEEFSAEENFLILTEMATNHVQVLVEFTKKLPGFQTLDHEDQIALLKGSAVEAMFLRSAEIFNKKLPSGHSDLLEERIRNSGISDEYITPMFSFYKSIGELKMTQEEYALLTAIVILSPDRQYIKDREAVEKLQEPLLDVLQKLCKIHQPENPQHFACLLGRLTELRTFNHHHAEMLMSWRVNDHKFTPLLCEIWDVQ
Summary of the method: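 Antagonist mode: titrated compounds tested against chenodeoxycholic acid stimulation (normalized to 50 uM CDCA and DMSO) in GeneBLAzer HEK293T cells for 16 h. Beta-lactamase read by CCF4 fluorescence; IC50 from Hill fits.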

[12] = target: Peroxisome proliferator-activated receptor gamma (Homo sapiens) (UniProt P37231); assay: qHTS assay for small molecule antagonists of peroxisome proliferator-activated receptor gamma signaling (AID 588537; active means well fitted inhibition curve with a large enough effect in the signal ratio, with a control signal flat, not every such curve was filed as active; the % refers to the signal ratio;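 further: reporter cells co-stimulated with 50 nM rosiglitazone agonist during compound treatment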)
Sequence of Peroxisome proliferator-activated receptor gamma (Homo sapiens) (P37231 whole entry, looked up): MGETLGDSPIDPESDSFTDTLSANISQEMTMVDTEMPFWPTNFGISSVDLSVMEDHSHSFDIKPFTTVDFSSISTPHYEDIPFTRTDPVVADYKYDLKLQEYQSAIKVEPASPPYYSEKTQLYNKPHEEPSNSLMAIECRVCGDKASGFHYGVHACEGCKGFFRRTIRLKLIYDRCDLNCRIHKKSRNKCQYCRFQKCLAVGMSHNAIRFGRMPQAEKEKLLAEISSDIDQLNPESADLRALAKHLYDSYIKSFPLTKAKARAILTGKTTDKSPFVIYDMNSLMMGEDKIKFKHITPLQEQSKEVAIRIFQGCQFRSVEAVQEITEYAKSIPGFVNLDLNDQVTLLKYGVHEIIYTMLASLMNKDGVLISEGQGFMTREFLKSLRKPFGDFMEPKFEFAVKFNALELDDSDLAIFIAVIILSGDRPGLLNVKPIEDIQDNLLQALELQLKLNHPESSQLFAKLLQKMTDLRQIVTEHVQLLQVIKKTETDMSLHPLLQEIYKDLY
Summary of the method: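 Fluorescence at 460 and 530 nm (405 nm excitation) reported beta-lactamase cleavage of CCF4 after 2 h room-temperature loading. HEK293 reporter cells in 1% charcoal/dextran-treated FBS had received compound and rosiglitazone for 16 h.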

[13] = target: Voltage-gated inwardly rectifying potassium channel KCNH2 (Homo sapiens) (UniProt Q12809); assay: qHTS Assay for Small Molecule Inhibitors of the Human hERG Channel Activity (AID 588834; active means well fitted inhibition curve with a large enough effect;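 further: U2OS cells transduced with hERG by BacMam; top concentration of the series differs between compounds; lower thallium flux fluorescence means stronger hERG block; nearly all actives have a fitted effect of over 50% in size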)
Sequence of Voltage-gated inwardly rectifying potassium channel KCNH2 (Homo sapiens) (Q12809 whole entry, looked up): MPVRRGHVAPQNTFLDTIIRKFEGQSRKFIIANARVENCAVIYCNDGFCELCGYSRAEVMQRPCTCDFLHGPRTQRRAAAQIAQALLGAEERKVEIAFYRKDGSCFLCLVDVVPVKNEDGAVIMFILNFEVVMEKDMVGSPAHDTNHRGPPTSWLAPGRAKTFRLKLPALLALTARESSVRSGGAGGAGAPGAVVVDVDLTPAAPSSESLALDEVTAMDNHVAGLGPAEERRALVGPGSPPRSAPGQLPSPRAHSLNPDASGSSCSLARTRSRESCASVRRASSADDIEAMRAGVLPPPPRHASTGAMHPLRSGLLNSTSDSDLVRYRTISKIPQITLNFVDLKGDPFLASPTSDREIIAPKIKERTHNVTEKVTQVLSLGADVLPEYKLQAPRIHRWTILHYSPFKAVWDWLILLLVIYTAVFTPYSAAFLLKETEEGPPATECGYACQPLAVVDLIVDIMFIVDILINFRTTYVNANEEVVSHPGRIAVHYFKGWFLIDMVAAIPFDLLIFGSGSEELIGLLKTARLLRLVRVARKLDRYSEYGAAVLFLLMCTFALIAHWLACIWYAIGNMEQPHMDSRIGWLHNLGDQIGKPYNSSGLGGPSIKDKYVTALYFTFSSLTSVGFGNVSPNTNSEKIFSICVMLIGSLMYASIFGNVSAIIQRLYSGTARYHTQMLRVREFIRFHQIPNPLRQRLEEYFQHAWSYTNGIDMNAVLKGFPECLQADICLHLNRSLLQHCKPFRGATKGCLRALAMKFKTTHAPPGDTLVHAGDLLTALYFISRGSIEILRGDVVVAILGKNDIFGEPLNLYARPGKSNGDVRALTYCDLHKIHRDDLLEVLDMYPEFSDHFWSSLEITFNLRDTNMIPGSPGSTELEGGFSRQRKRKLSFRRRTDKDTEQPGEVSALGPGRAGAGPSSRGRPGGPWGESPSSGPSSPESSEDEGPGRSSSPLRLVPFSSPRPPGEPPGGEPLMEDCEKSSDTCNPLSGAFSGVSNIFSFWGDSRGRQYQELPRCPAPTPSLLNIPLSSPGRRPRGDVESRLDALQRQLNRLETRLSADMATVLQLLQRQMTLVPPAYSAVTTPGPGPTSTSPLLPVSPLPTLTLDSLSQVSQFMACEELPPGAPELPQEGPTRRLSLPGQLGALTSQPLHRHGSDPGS
Summary of the method: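 Cells were infected with hERG-BacMam virus for 4 hrs at room temperature, grown overnight, then seeded at 2000/well. After dye loading and roughly 10 min compound treatment, thallium influx was triggered and fluorescence recorded.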

[14] = target: Glucocorticoid receptor (Homo sapiens) (UniProt P04150); assay: qHTS assay for small molecule antagonists of glucocorticoid receptor signaling (AID 588533; active means well fitted inhibition curve with a large enough effect in the signal ratio, with a control signal flat, not every such curve was filed as active; the % refers to the signal ratio)
Summary of the method: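 Antagonist-mode qHTS: compound titrations added to GRE-bla HeLa cells, then dexamethasone 2 nM final; 18 h, 37 C. CCF4 FRET fluorescence normalized to dexamethasone and DMSO; IC50 from Hill fit.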

[15] = qHTS assay for small molecule antagonists of peroxisome proliferator-activated receptor delta signaling (AID 588535); details: HEK293T PPARd-UAS-bla, beta-lactamase FRET ratio, 18 h; 460 nm channel;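 further: cells co-treated with a PPAR-delta agonist as stimulator during compound exposure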
Summary of the method: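 Fluorescence from CCF4-loaded GeneBLAzer PPAR-delta-UAS-bla HEK293T cells (2 hrs RT loading) quantified reporter inhibition after an 18 hr, 37 C compound exposure across a titration.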

[16] = target: Peroxisome proliferator-activated receptor gamma (Homo sapiens) (UniProt P37231); assay: qHTS assay for small molecule agonists of peroxisome proliferator-activated receptor gamma signaling (AID 588536; active means well fitted curve in the direction sought with a large enough effect in the signal ratio, with a control signal flat, not every such curve was filed as active; the % refers to the signal ratio)
Summary of the method: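 Beta-lactamase reporter read-out: CCF4 fluorescence (ex 405, em 460/530 nm) after 2 h at RT. HEK293 GeneBLAzer cells were treated for 16 h at 37 C. Hill fits gave EC50 and efficacy versus 2 uM rosiglitazone (100%) and DMSO (0%).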

[17] = target: Estrogen receptor (Homo sapiens) (UniProt P03372); assay: qHTS assay for small molecule agonists of estrogen receptor alpha signaling (AID 588514); further: nearly all actives have a fitted effect of over 70% in size
Summary of the method: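 EC50 and efficacy came from Hill fits of beta-lactamase reporter signal (CCF4 dye, 2 h at room temperature) scaled between DMSO and 20 nM 17-beta-estradiol. Agonist mode: HEK293 ER-alpha-UAS-bla cells in charcoal/dextran-stripped serum medium, 18 h compound exposure at 37 C.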

[18] = target: Androgen receptor (Homo sapiens) (UniProt P10275); assay: qHTS assay for small molecule antagonists of androgen receptor signaling (AID 588516; active means well fitted curve in the direction sought with a large enough effect in the signal ratio, with a control signal flat, not every such curve was filed as active; the % refers to the signal ratio)
Summary of the method: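 Antagonist-mode qHTS: inhibition of R1881 (10 nM)-driven beta-lactamase expression in GripTite HEK 293 cells is measured after 16 h; values are Hill-derived IC50s normalized between R1881 and DMSO wells.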

Row | Compound | activation [1] | outcome [2] | outcome [3] | max response [4] | Potency [5] | outcome [6] | max response [7] | max response [8] | activity change % (negative = inhibition) [9] | Potency [10] | outcome [11] | outcome [12] | Potency [13] | outcome [14] | max response [15] | outcome [16] | outcome [17] | outcome [18]
1 | Brc1ccccc1-c1ccccc1 | 8.87% (inactive) | inactive | inactive | 10.3% | inactive | inactive | 1.21% | -2.01% (inactive) | -16.6% (inactive) | inactive | – | – | – | – | – | – | – | –
2 | Nc1ccc(O)cc1 | 1.91% (inactive) | – | inactive | 21.6% | inactive | – | -3.95% | -4.53% (inactive) | – | – | inactive | inactive | inactive | – | – | – | – | –
3 | CC(C)(C)c1ccc(O)c(O)c1 | 27.4% (inactive) and -11.3% (inactive) | inactive | inactive | – | – | inactive | 3.05% and -10.4% | -35.8% (inactive) and -24.1% (inactive) | -12.4% (inactive) and -14.4% (inactive) | – | inactive | inactive | inactive | inactive | -11.7% and -3.04% | inactive | – | –
4 | O=C1NC(c2cccc([N+](=O)[O-])c2)=CCN1c1ccccc1O | – | – | – | – | – | – | – | – | – | – | – | – | inactive | – | – | – | – | –
5 | COc1cc(C=O)ccc1O | – | inactive | inactive | -4.86% | inactive | inactive | -4.04% and -15.4% | 30% (inactive) and 5.74% (inactive) | 9.41% (inactive) and -10.4% (inactive) | inactive | inactive | inactive | inactive | – | -8.31% and -9.26% | inactive | inactive | inactive
6 | C1=CC2C3C=CC(C3)C2C1 (configuration not stated) | -4.75% (inactive) | inactive | inactive | 15.9% | inactive | inactive | – | – | 2.01% (inactive) | inactive | – | – | inactive | – | – | inactive | – | –
7 | CN(C)c1cc2c(Nc3ccc4c(cnn4Cc4ccccc4)c3)ncnc2cn1 | – | – | – | – | – | – | – | – | – | – | – | – | inactive | – | – | – | – | –
8 | O=C(NO)c1ccccc1 | -5.9% (inactive) | inactive | inactive | – | – | inactive | -10.6% | -9.23% (inactive) | -5.82% (inactive) | inactive | inactive | – | inactive | inactive | – | – | – | –
9 | Cc1ncc(CO)c(CO)c1O | – | inactive | inactive | -11.9% | inactive | – | -0.0047% | 7.42% (inactive) | – | – | inactive | inactive | – | – | 15.2% | inactive | – | –
10 | Cc1cc(C(C)(C)C)c(O)c(C(C)(C)C)c1 | -5.33% (inactive) and 4.56% (inactive) | – | – | -14.9% | 17.8 µM (active) | inactive | – | – | -7.42% (inactive) | inactive | inactive | inactive | – | inactive | 13.8% | inactive | – | –
